According to ChEMBL document CHEMBL2218924, “A broad activity screen in support of a chemogenomic map for kinase signalling research and drug discovery” (Biochem J, 2013):

Each compound was assayed against Death-associated protein kinase 1 (Homo sapiens) (UniProt P53355). Settings: at 1 µM.
Death-associated protein kinase 1 (Homo sapiens), sequence (P53355 whole entry, looked up): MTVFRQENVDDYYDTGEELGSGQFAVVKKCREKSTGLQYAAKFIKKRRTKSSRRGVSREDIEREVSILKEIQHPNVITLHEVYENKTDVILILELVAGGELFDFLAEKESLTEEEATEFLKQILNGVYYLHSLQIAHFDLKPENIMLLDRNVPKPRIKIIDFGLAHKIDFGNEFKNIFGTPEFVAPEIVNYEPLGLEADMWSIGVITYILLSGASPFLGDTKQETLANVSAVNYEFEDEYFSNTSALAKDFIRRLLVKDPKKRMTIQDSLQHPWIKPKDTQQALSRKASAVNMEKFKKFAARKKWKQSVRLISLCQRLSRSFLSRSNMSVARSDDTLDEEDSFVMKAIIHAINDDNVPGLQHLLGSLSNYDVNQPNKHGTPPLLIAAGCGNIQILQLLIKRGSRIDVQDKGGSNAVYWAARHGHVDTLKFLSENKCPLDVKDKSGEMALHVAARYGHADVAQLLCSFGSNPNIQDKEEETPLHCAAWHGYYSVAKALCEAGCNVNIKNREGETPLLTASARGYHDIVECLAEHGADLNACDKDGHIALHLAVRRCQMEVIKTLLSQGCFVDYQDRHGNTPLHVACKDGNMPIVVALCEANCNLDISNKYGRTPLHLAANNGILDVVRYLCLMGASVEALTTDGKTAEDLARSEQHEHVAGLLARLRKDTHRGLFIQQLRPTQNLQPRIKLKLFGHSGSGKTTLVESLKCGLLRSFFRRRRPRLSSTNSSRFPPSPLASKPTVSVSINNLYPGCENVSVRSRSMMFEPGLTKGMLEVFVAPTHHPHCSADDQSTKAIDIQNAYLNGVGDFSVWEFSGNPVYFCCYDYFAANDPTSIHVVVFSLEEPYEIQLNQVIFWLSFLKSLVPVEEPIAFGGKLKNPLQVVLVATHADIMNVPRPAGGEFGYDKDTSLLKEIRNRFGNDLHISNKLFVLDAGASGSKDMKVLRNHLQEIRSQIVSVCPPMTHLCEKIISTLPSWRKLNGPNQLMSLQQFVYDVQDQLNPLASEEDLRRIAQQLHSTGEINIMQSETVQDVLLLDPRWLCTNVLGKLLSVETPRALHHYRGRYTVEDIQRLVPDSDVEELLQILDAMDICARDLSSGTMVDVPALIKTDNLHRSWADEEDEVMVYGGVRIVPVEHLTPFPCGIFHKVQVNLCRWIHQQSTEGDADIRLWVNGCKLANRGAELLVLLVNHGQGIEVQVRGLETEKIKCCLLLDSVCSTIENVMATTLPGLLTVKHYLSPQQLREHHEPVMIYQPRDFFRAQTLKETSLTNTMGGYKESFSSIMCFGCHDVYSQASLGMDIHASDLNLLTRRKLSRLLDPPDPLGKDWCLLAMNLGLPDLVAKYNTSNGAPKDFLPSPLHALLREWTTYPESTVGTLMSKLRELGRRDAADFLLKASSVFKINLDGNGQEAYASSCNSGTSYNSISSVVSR

| SMILES | residual activity [%] |
| --- | --- |
| CC[n+]1c(/C=C/N(C)c2ccccc2)n(-c2ccccc2)c2ccc(-c3nc4ccccc4s3)cc21 | 79 |
| Cc1nc2cc3nc(-c4cccs4)cnc3cc2n1C | 94 |
| NC(=O)c1ccc(-c2nc(-c3ccc4c(c3)OCCO4)c(-c3ccccn3)[nH]2)cc1 | 86 |
| Nc1ncnc2c1c(-c1ccc(Oc3ccccc3)cc1)cn2C1CCCC1 | 91 |
| O=C(Nc1nc2ccccc2n1CCN1CCOCC1)c1cccc([N+](=O)[O-])c1 | 85 |
| Cc1ccc(S(=O)(=O)/C=C/C#N)cc1 | 88 |
| O=C(O)/C=C/c1cc(Br)c(Br)c(Br)c1Br | 86 |
| O=C(NC(NC(=S)Nc1ccc(F)c([N+](=O)[O-])c1)C(Cl)(Cl)Cl)C(c1ccccc1)c1ccccc1 (stereo not given) | 90 |
| COc1cc2nccc(Oc3ccc(NC(=S)NC(=O)c4ccccc4C)cc3)c2cc1OC | 81 |
| Oc1ccc(Nc2nc(-c3ccc(Cl)cc3)cs2)cc1 | 90 |
| Ic1cccc(CSc2nnc(-c3ccncc3)o2)c1 | 90 |
| O=C1NC(=O)c2c1c1c3ccccc3[nH]c1n1cncc21 | 57 |
| CCOc1cc2ncnc(Nc3cccc(Br)c3)c2cc1OCC | 83 |
| CCN(CC)CCCCN1c2ccccc2Oc2ccc(Cl)cc21 | 107 |
| Nc1cccc(-c2cc3c(Oc4cccc(O)c4)ncnc3[nH]2)c1 | 89 |
| Oc1cccc(-c2nc(N3CCOCC3)c3oc4ncccc4c3n2)c1 | 99 |
| COc1ccc(S(=O)(=O)N(CCO)c2ccccc2CN(C)C/C=C/c2ccc(Cl)cc2)cc1 | 86 |
| CO[C@H]1C[C@@H]2CC[C@@H](C)[C@@](O)(O2)C(=O)C(=O)N2CCCC[C@H]2C(=O)O[C@H]([C@H](C)C[C@@H]2CC[C@@H](O)[C@H](OC)C2)CC(=O)[C@H](C)/C=C(\C)[C@@H](O)[C@@H](OC)C(=O)[C@H](C)C[C@H](C)/C=C/C=C/C=C/1C | 95 |
| CC(C)[C@H](CO)Nc1nc(Nc2cc(N)cc(Cl)c2)c2ncn(C(C)C)c2n1 | 92 |
| Cc1cccc(-c2[nH]c(C(C)(C)C)nc2-c2ccc3c(c2)OCO3)n1 | 79 |
| NC(=O)c1ccc2[nH]c(-c3ccc(Oc4ccc(Cl)cc4)cc3)nc2c1 | 93 |
| Nc1ccc2ncnc(NCCc3ccc(Oc4ccccc4)cc3)c2c1 | 94 |
| Cc1cncc2cccc(S(=O)(=O)N3CCCN(C(=O)CN)C[C@H]3C)c12 | 88 |
| O=C(O)c1ccc2c3c1cccc3c(=O)n1c3ccccc3nc21 | 79 |
| C[C@@H](N)[C@H]1CC[C@H](C(=O)Nc2ccncc2)CC1 | 102 |
| CNc1cc2c(Nc3cccc(Br)c3)ncnc2cn1 | 97 |
| CC(C)(C)n1nc(Cc2cccc3ccccc23)c2c(N)ncnc21 | 86 |
| O=C(c1ccccc1)c1ccc(N2CCOCC2)cc1O | 97 |
| O=C1NC(=O)c2cc(Nc3ccc(F)cc3)c(Nc3ccc(F)cc3)cc21 | 87 |
| Fc1ccc(-c2nc3n(c2-c2ccncc2)CCS3)cc1 | 85 |
